HT1080 IDH1KD tx = toxicity to HT-1080 IDH1 knockdown cells (counter line) | HT-1080 IDH1 knockdown viability, ATP luminescence, 48 h | AID 686971 | actives 2% (n = 360,000) | Potency, µM (series often up to 46.1 µM), inactives show top-dose activity, negative = toxicity, most hits filed as cytotoxic;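 also: potency is read from the fitted curve at half-maximal effect; 0% = DMSO wells and -100% = cell-free medium wells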
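Viability of IDH1-knockdown HT-1080 fibrosarcoma cells was assessed by CellTiter-Glo after 48 h at 37 °C with titrated compound; concentration-effect curves were classified by fit quality and response size.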
IL1B secr inh = inflammasome signaling inhibition, IL-1 beta readout; THP-1 LPS/ATP IL-1B secretion, AlphaLISA, 16 h; stronger effect = lower value; activity change, % at 57.5 µM; actives 4.7% (n = 360,000); AID 743279; in the data active = activity change below about -50%; inconclusive = mostly about -30% to -49%
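Secreted IL-1B measured by AlphaLISA bead assay after 16 h compound exposure of THP-1 cells; compounds (final up to 57.5 uM) added 1 h before LPS (250 ng/mL) and ATP (1.25 mM) stimulation; lower signal means less secretion.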
TDP1 cell CPT = growth inhibition of DT40 Tdp1-/-;hTDP1 cells with camptothecin (screen for TDP1 inhibitors); AID 686979; actives 12% (n = 420,000); chicken DT40 Tdp1-/-;hTDP1 cells + 20 nM CPT, ATP luminescence, 48 h; Potency, µM (top dose mostly 46.2 µM), for inactives: at the top dose activity change, negative = growth inhibition, actives largely listed as inhibitors; also: potency is read from the fitted curve at half-maximal effect; nearly all actives have a fitted effect of over 55% in size
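Cell growth measured by CellTiter-Glo luminescence after a minimum 48 h, 37 C compound exposure with 20 nM CPT in Tdp1-knockout DT40 cells stably expressing hTDP1, seeded 400/well; qHTS titration format.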
HT1080NT lethal = kills 2HG-producing HT-1080-NT fibrosarcoma cells. actives 1.6% (n = 360,000). Potency, µM (series often up to 46.1 µM), for the others: at the top dose activity, negative = less viability, hits mostly cytotoxic. HT-1080-NT fibrosarcoma viability, CellTiter-Glo ATP luminescence, 48 h;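 also: NT is the 2HG producing partner of a matched IDH1 knockdown line; potency is read from the fitted curve at half-maximal effect; 0% = DMSO-treated cells and -100% = media-only wells without cells; nearly all actives have a fitted effect of over 55% in size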
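A 48-hour cytotoxicity screen used HT-1080-NT cells plated 2 hours before compound delivery. ATP-based CellTiter-Glo luminescence measured viability, normalized to DMSO and no-cell controls.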
TDP1 cell noCPT = qHTS for Inhibitors of human tyrosyl-DNA phosphodiesterase 1 (TDP1): qHTS in cells in absence of CPT | actives 15% (n = 420,000) | DT40 Tdp1-/- hTDP1 cells, no CPT, ATP luminescence, 48 h | Potency, µM (series often up to 46.2 µM), for inactives: at the top dose activity change, negative = growth inhibition, usual class: inhibitors; also: potency is read from the fitted curve at half-maximal effect; nearly all actives have a fitted effect of over 55% in size
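Compound effects on proliferation are scored in DT40 Tdp1-/-;hTDP1 cells in the absence of CPT. ATP levels (CellTiter-Glo luminescence) are recorded after a ≥48 hr, 37 °C incubation.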
Numbers without * were called inactive; ? = inconclusive; / = no result shown; [ ] = dose if it differs, or a comment. Sampled rows, rich in hits. Any-hit rate of the full collection: about 19%. Unless noted, calls follow the shape of the dose curve; as a rule, active = well fitted curve in the direction sought with a large enough effect; inconclusive = small, poorly fitted or top-dose-only effect, or another doubt; inactive = no such curve, though single readings can be large; an effect the other way counts as inactive or inconclusive. Unless noted, % is scaled to controls: 0 for no effect and ±100 for the full control effect.

SMILES | HT1080 IDH1KD tx | IL1B secr inh | TDP1 cell CPT | HT1080NT lethal | TDP1 cell noCPT
CCc1ccc(NC(=O)C2CCN(S(=O)(=O)c3c(C)noc3/C=C/N(C)C)CC2)cc1 | 0.7% | -26.7 | ? | 0.0% | 9.2µM*
COc1ccc(-c2cc3nc(NCCCN(C)C)n(C)c(=O)c3s2)cc1OC | 1.8% | -14.9 | ? | -27.9% | ?
O=C(CN1C(=O)c2ccc([N+](=O)[O-])cc2C1=O)NC1CCCCCC1 | -0.8% | 14.5 | 0.1% | 2.3% | -0.9%
Cc1cccc(N2CCN(Cc3nc(CC4CC4)no3)CC2)n1 | 1.6% | 19.6 | -2.7% | 5.0% | -7.2%
Cc1ccc([N+](=O)[O-])cc1N=C1C(=O)Nc2ccccc21 | ? | -88.6* | -20.3% | -28.6% | -29.8%
Cc1cccc(Cn2cc(S(=O)(=O)c3ccccc3)c(=O)c3cc(F)c(N4CCOCC4)cc32)c1 | / | / | 25.9µM* | / | 23.1µM*
O=C(COC(=O)c1ccccn1)Nc1nc(-c2cccc([N+](=O)[O-])c2)cs1 | 6.7% | -29.9 | ? | -2.2% | 18.4µM*
Cc1c(C(=O)OCC(C)C)[nH]c2c1C(=O)CC(c1cccs1)C2 (configuration not stated) | 1.3µM* | 59.6 | 2.91µM* | 1.64µM* | 3.66µM*
CCCC1(CCC)NC(=O)N(CC(=O)Nc2ccc(Cl)c(S(=O)(=O)N3CCOCC3)c2)C1=O | 8.5% | -62.7* | ? | 5.7% | ?
O=S(=O)(NC1=NCCC1)c1cccc(NS(=O)(=O)c2ccc(OC(F)(F)F)cc2)c1 | 0.6% | 2.4 | -10.2% | 5.3% | -1.0%
Cc1ccc(Cl)cc1NC(=O)Nc1cccs1 | -16.3% | -4.1 | -25.5% | -14.2% | 20.6µM*
N#Cc1cccc(-c2csc(C(O)(c3ccccc3)C(F)(F)F)n2)c1 (configuration not stated) | 16.4µM* | 3.8 | ? | ? | ?
Clc1ccc(CSc2nncn2-c2ccc3c(c2)OCCO3)cc1 | 5.17µM* | / | 2.59µM* | 16.4µM* | 5.8µM*
CCOc1ccc(/C=N/NC(=O)c2ccc(CSc3nc4ccccc4[nH]3)cc2)cc1 | ? | 21.0 | 23.1µM* | ? | 23.1µM*
Cc1ccc2c(c1)-c1c(cnn1CC(=O)N(CCC#N)c1ccccc1)CO2 | -0.1% | -27.5 | ? | 8.2% | ?
O=C(c1csnn1)N1CCC2(CC1)CN(c1ccncc1)C2 | / | / | -4.3% | / | -23.1%
COc1ccc(N2CCC(CNC(=O)Nc3cccc(OC)c3)C2)cc1 (configuration not stated) | -29.9% | -2.5 | ? | -25.4% | ?
CCCOc1ccc(-c2cnc(N)s2)cc1 | 0.2% | -0.4 | -17.8% | 7.6% | -11.9%
CCOc1ccccc1NC(=O)c1ccc2c(c1)CCCN2S(C)(=O)=O | / | / | -4.8% | / | -15.3%
Cc1cnc(CNc2cc(-c3ccccc3Cl)ncn2)cn1 | / | / | 5.0% | / | 2.0%
Cc1ccccc1NC(=S)N1CCCN(Cc2ccc(F)cc2)C1 | -2.9% | ? | -2.3% | 0.0% | -8.6%
Cc1ccc(N2C(=O)[C@@H]3C(c4cccnc4)=NO[C@@H]3C2=O)cc1 | 11.3% | 0.0 | ? | 11.1% | ?
COc1ccc(-c2cc(C(=O)N(C)CC(=O)Nc3cccc(F)c3)c3ccccc3n2)cc1 | ? | -56.5* | 16.4µM* | -35.1% | ?
COc1ccc(OC)c(-c2cc(C(=O)NC3CCCC3)c3ccccc3n2)c1 | -11.0% | -5.6 | -11.4% | -6.0% | ?
Cc1cc2oc3c(c(=O)c2cc1C)C1(C(=O)N(C)c2ccccc21)N(CCO)C3=O (configuration not stated) | / | / | -22.4% | / | 2.2%
O=C(CSc1ncccc1-c1nc2ccccc2[nH]1)N1CCN(c2ccccc2F)CC1 | -17.7% | -22.8 | 16.4µM* | -13.8% | ?
Cc1cc(C(=O)NCC2CCC3(CCN(Cc4ccccc4C)CC3)O2)n(C)n1 (configuration not stated) | / | / | -25.8% | / | -16.3%
C=CCC[C@H](Cc1ccc(F)cc1)C(=O)OC[C@@H](C)NC(=O)[C@H](CC=C)CC(=O)NCCO | 11.4% | -0.3 | -23.4% | 18.3% | ?
CC1=NN(c2ccccc2)C(=O)/C1=C\C=C\c1ccccc1 | 3.66µM* | / | 4.61µM* | 4.11µM* | 7.31µM*

Source: PubChem (National Center for Advancing Translational Sciences (NCATS))
